From PubChem BioAssay
Cdc42 wt GTP: changes GTP binding to wildtype human Cdc42; P60953; AID 761; hit rate 0.2% among 190,000; percent activity (GTP binding), % at 10 µM; GST-Cdc42 beads, Bodipy-GTP binding, flow cytometry; actives lie on both sides;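 active means percent activity GTP binding at least 20 points away from the 100% baseline, either down as inhibitor or up as activator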;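 further: median bead fluorescence of bound Bodipy-FL-GTP at 100 nM; 0% = excess unlabeled GTP control and 100% = no compound control; below 100% means less GTP binding so inhibitor and above means activator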
Target sequence (P60953 whole entry, looked up): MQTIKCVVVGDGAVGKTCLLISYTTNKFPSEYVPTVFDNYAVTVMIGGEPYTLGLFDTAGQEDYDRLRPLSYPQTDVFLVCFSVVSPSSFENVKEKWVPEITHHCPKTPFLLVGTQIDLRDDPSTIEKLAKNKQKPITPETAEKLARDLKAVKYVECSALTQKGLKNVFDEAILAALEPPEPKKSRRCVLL
HRas wt GTP bind: human HRas wildtype GTP binding, change in either direction; P01112; GST-Ras wt beads, Bodipy-FL-GTP binding, flow cytometry; actives lie on both sides; GTP binding activity, % at 10 µM; hit rate 0.14% among 190,000;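 active means GTP binding activity at least 20% away from the 100% baseline, either lowered as inhibitor or raised as activator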;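 further: 0% = unlabeled GTP competition control and 100% = no-compound control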
Target sequence (P01112 whole entry, looked up): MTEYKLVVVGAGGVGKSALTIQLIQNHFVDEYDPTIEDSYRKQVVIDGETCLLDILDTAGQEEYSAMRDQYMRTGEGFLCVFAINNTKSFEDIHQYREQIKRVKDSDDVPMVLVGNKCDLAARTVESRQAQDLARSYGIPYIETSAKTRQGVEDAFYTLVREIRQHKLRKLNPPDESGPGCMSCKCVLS
Rac1 mut GTP: alters GTP binding to activated mutant human Rac1. P63000. percent activity (GTP binding), % at 10 µM. AID 764. hit rate 0.11% among 190,000. GST-Rac1 activated beads, fluorescent GTP binding, flow cytometry; actives lie on both sides; 100% means binding = to untreated wells;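 active means GTP binding at least 20 percentage points away from the 100% baseline, in either direction, so actives lie on both sides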
Rac1 wt GTP bind: alters GTP binding to wildtype human Rac1; AID 757; P63000; hit rate 0.27% among 190,000; GTP binding activity (% of control), % at 10 µM; GST-Rac1 beads, fluorescent GTP binding, flow cytometry; actives lie on both sides; 0 = cold GTP competed, 100 = untreated;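 active means GTP binding activity at least 20 points away from the 100% control level, either lower or higher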
Rab2 wt GTP: changes GTP binding to wildtype dog Rab2A, up or down; GTP binding activity, % at 10 µM; hit rate 0.19% among 190,000; GST-Rab2 wt beads, Bodipy-GTP binding, flow cytometry; P61105;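 active means GTP binding activity at least 20 points away from 100%, either lowered or raised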;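 further: 0% = beads with excess unlabeled GTP and 100% = no-compound control corrected for plate trend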
Rab7 wt modul: alters GTP binding to wildtype dog Rab7; GST-Rab7 beads, fluorescent GTP binding, flow cytometry; actives lie on both sides; untreated = 100%, excess cold GTP = 0%; AID 758; GTP binding activity (percent of control), % at 10 µM; hit rate 0.055% among 190,000;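 active means fluorescent GTP binding to Rab7 beads changed by at least 20 points from the 100% baseline, either direction, mostly lower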;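 further: median green fluorescence of bound Bodipy-FL-GTP per Rab7 bead population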
* marks the source's active call; other numbers are inactive results; [ ] = dose if it differs, or a comment. Hits are enriched below; roughly 0.37% of the tested compounds scored in any of these assays.

Screening COc1ccc(/C=N/NC(=O)c2ccncc2)cc1Cn1nc([N+](=O)[O-])c(Br)c1C returned Cdc42 wt GTP 65*, HRas wt GTP bind 74*, Rac1 mut GTP 83, Rac1 wt GTP bind 76*, Rab2 wt GTP 68* and Rab7 wt modul 97.
Screening CCCC(=O)n1nc(-c2cccnc2)nc1NCc1ccccc1 returned Cdc42 wt GTP 97, HRas wt GTP bind 97, Rac1 mut GTP 95, Rac1 wt GTP bind 95, Rab2 wt GTP 96 and Rab7 wt modul 95.
For Cc1ccc(Cn2c(=N)c(C(=O)NCc3ccco3)cc3c(=O)n4ccccc4nc32)cc1 the results were Cdc42 wt GTP 98, HRas wt GTP bind 98, Rac1 mut GTP 96, Rac1 wt GTP bind 101, Rab2 wt GTP 100 and Rab7 wt modul 100.
`COc1ccc(-c2cc(CNS(=O)(=O)c3ccccc3)on2)cc1` gave Cdc42 wt GTP 94, HRas wt GTP bind 99, Rac1 mut GTP 98, Rac1 wt GTP bind 102, Rab2 wt GTP 94 and Rab7 wt modul 96.
For Cc1ccc(S(=O)(=O)N2CC3(C)CN(S(=O)(=O)c4ccc(C)cc4)CC(C)(C2)C3O)cc1 (stereo unspecified) the results were Cdc42 wt GTP 126*[activator], HRas wt GTP bind 101, Rac1 mut GTP 101, Rac1 wt GTP bind 108, Rab2 wt GTP 100 and Rab7 wt modul 104.
O=c1cc(N2CCc3ccccc3C2)[nH]c(=O)n1-c1ccc(Cl)cc1 was read as Cdc42 wt GTP 102, HRas wt GTP bind 102, Rac1 mut GTP 103, Rac1 wt GTP bind 121*[activator], Rab2 wt GTP 104 and Rab7 wt modul 101.
`O=C(CSc1nccn1Cc1ccccc1)Nc1nccs1` gave Cdc42 wt GTP 103, HRas wt GTP bind 103, Rac1 mut GTP 99, Rac1 wt GTP bind 105, Rab2 wt GTP 103 and Rab7 wt modul 102.
Screening COc1cc2ccccc2cc1C(=O)NC(=S)Nc1cccc(C(=O)O)c1 returned Cdc42 wt GTP 75*, HRas wt GTP bind 76*, Rac1 mut GTP 80, Rac1 wt GTP bind 81, Rab2 wt GTP 75* and Rab7 wt modul 85.
For O=C(c1cc(COc2ccc(F)cc2F)on1)N1CCSCC1 the results were Cdc42 wt GTP 97, HRas wt GTP bind 99, Rac1 mut GTP 96, Rac1 wt GTP bind 101, Rab2 wt GTP 100 and Rab7 wt modul 104.
Screening Cc1nn(C)cc1C(C)Nc1nc2nonc2nc1N1CCCCC1 (stereo unspecified) returned Cdc42 wt GTP 98, HRas wt GTP bind 98, Rac1 mut GTP 98, Rac1 wt GTP bind 97, Rab2 wt GTP 97 and Rab7 wt modul 95.
O=C(CCCN1C(=O)/C(=C/c2ccccc2Cl)SC1=S)NNC(=O)c1ccccc1Cl was read as Cdc42 wt GTP 97, HRas wt GTP bind 98, Rac1 mut GTP 100, Rac1 wt GTP bind 101, Rab2 wt GTP 100 and Rab7 wt modul 101.
For NS(=O)(=O)c1ccc(-c2ccc(/C=C3\C(=O)Nc4cc(Cl)ccc43)o2)cc1 the results were Cdc42 wt GTP 73*, HRas wt GTP bind 76*, Rac1 mut GTP 87, Rac1 wt GTP bind 68*, Rab2 wt GTP 76* and Rab7 wt modul 94.
For COc1ccc(CCNC(=O)c2ccc(CNc3nc(=S)[nH]c4ccccc34)cc2)cc1OC the results were Cdc42 wt GTP 102, HRas wt GTP bind 98, Rac1 mut GTP 96, Rac1 wt GTP bind 96, Rab2 wt GTP 101 and Rab7 wt modul 105.
Screening N#Cc1c(-c2ccccc2)nc2n1CCS2 returned Cdc42 wt GTP 90, HRas wt GTP bind 92, Rac1 mut GTP 92, Rac1 wt GTP bind 92, Rab2 wt GTP 96 and Rab7 wt modul 97.
